CYP2C9 activ = human CYP2C9 activators, primary screen, biochemical, luminescence | recombinant CYP2C9, luciferin-H conversion; stronger effect = higher value; factor 1 = untreated enzyme, 0 = blocked | activation factor at 5 µM | actives 1.4% (n = 96,000);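 active = activation factor of 2 or more for CYP2C9 at a 5 µM dose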;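 note: 0 = sulfaphenazole-blocked wells and 1 = vehicle-only wells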
CYP2C19 inhib = blockers of cytochrome P450 2C19 activity – biochemical, luminescence, ADME assay, primary screen | CYP2C19 Supersomes, luciferin-H EGE luminescence, 30 min | inhibition, % at 5 µM | actives 21% (n = 96,000) | AID 778, 2007;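 active = CYP2C19 inhibition above a set limit at 5 µM in the primary screen, cut at about 50% in these data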;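 note: plate controls were negative control wells for no effect and 2.5 mM tranylcypromine positive control for full effect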
Target sequence (P33261 whole entry, looked up): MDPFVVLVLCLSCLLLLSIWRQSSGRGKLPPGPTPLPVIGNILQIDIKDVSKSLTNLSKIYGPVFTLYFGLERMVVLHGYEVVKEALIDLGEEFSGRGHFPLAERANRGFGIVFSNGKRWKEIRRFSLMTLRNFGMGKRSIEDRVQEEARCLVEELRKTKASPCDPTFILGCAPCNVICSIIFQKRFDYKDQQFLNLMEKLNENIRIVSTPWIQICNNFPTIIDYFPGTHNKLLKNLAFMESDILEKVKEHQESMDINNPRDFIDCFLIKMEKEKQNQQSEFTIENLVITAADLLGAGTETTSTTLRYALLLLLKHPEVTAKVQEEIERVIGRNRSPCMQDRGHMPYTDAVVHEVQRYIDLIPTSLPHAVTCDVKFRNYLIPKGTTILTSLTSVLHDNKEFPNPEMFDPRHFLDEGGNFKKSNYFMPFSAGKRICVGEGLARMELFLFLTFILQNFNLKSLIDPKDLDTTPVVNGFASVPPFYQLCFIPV
E-sel TNF inh = E-selectin induction blockers in HUVEC – imaging, immunofluorescence, high content, primary screen | HUVEC TNFa-induced E-selectin immunofluorescence | inhibition, % at 2 µM | actives 0.71% (n = 120,000) | AID 1246, 2008;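 active = inhibition above the batch mean plus 3 SD, and confirmed as a hit on visual image review, cut at about 43% in these data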;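 note: 0% = TNF-stimulated DMSO wells and 100% = unstimulated control wells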
CYP2C9 inh = blockers of cytochrome P450 2C9 activity – biochemical, luminescence, ADME assay, primary screen. CYP2C9 Supersomes, luciferin-H conversion. actives 20% (n = 96,000). inhibition, % at 5 µM. AID 777, 2007. P11712;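 active = blocking of liver enzyme CYP2C9 beyond about 50% at 5 µM, limit read from the data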
F-actin modifier = modifiers of F-actin cytoskeleton organization, primary screen, imaging, HUVEC, phalloidin staining, high-content imaging; HUVEC TNFa F-actin phalloidin imaging; inhibition, % at 2 µM; actives 0.18% (n = 91,000); AID 836, 2007;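 active = inhibition above the batch mean plus 3 SD and confirmed as a hit by visual image inspection, cut at about 30% in these data, passing the limit was not always enough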
CYP2C19 activ = human CYP2C19 activators, primary screen, biochemical, luminescence | activation factor at 5 µM | 96,000 tested, under 10 active | Cytochrome P450 2C19 (Homo sapiens), P33261 | recombinant CYP2C19, luciferin-H EGE luminescence; stronger effect = higher value; 0 = fully inhibited enzyme, 1 = untreated enzyme;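 active = activation factor of at least 2 at 5 µM in the primary screen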;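 note: 0 = wells with 2.5 mM tranylcypromine and 1 = vehicle-only wells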
* = called active by the depositor; nt = no result shown. Hits are enriched below; roughly 22% of the tested compounds scored in any of these assays.

SMILES	CYP2C9 activ	CYP2C19 inhib	E-sel TNF inh	CYP2C9 inh	F-actin modifier	CYP2C19 activ
Cc1c(Cl)cccc1NC(=O)c1ccc(-n2ccnc2)nc1	0	99.1*	-31.6	98.5*	10.1	0
CCSC1=C(C#N)C(c2ccc(OC)c(OC)c2)CC(=O)N1 (stereo not drawn)	0.7	62.6*	-0.8	26.9	-29.4	0.4
Cc1c(C)n(C(=O)CN2CCN(c3ccccc3)CC2)c2ccccc12	1.6	56.2*	11.6	-57.1	-3.5	0.4
Cn1c(=O)oc2cc(S(=O)(=O)N3CCOCC3)ccc21	1.3	-27.7	-4.4	-31.9	31.0	1.3
Cn1c(C(=O)OC(C(=O)NC2CCCCC2)c2ccncc2)cc2sccc21 (stereo not drawn)	0.1	98.1*	-9.6	90.6*	2.6	0
COc1ccc(N=c2oc3ccc(OC)cc3cc2-c2nc3ccccc3[nH]2)cc1	1	-20.6	-4.0	2.2	-12.3	1.2
Clc1cc(Cl)cc(CSc2nnc(-c3sccc3-n3cccc3)o2)c1	0.9	24.2	nt	12.1	15.9	0.8
CCOc1ccc(NC(=O)CSc2nccn2C)cc1	nt	nt	-26.3	nt	7.7	nt
COC(=O)CCN(C(=O)c1ccc2c(c1)OCO2)c1ccccn1	0.9	94.2*	-28.4	8.8	6.3	0.1
COc1cccc(C2CC(=O)NC(SC)=C2C#N)c1 (stereo not drawn)	0.4	63.9*	nt	62.3*	nt	0.4
CCOc1ccc(CNc2ccc3c(c2)ncn3C)cc1	0.9	45.4	1.3	12.1	3.4	0.5
Cc1nc(SCC(=O)O)c2oc3ccccc3c2n1	1.1	0.2	-15.1	-6.1	2.0	1
COc1cccc(CNC(=O)c2ccc(NC(=O)C3CCCO3)cc2)c1 (stereo not drawn)	1.2	-13.8	-64.8	-23.9	nt	1.1
CC1CC(C)CN(C(=O)c2ccc(C#N)cc2)C1 (stereo not drawn)	nt	nt	-18.0	nt	nt	nt
Nc1nc(CSCc2ccccc2)nc(N2CCOCC2)n1	0.7	91.8*	16.3	33.4	13.9	0.1
COc1ccccc1N1CCN(c2cc(N3CCCC3)nc(C)n2)CC1	nt	nt	100.0*	nt	-27.6	nt
CCOC(=O)Cn1c(CN(Cc2ccccc2)Cc2ccccc2)nc2c1c(=O)n(C)c(=O)n2C	0	83.3*	nt	98.9*	-8.8	0.2
Cc1cccc(N2CCN(C(=O)CC(NC(=O)c3ccccc3)c3ccccc3)CC2C)c1 (stereo not drawn)	nt	nt	0.3	nt	nt	nt
O=C(COc1cccc(Oc2ccccc2)c1)Nc1ccc(SC(F)F)cc1	0.9	29.9	23.4	13.6	-13.2	0.7
CCOC(=O)Cc1cnc(NC(=O)Cn2nnc(-c3ccc(OCC)cc3)n2)s1	0.2	66.2*	nt	85.0*	-3.0	0.3
COc1cccc(/C=N/n2cnnc2)c1OCc1ccccc1	0.6	40.7	10.8	44.3	11.2	0.6
Cc1cc(C)cc(N(C(=O)CCC(=O)Nc2ccccn2)C(C(=O)NC(C)C)c2ccc(O)cc2)c1 (stereo not drawn)	nt	nt	7.9	nt	nt	nt
CCCC(C)NC(=O)c1nc(-c2ccccc2)n(-c2ccccc2)n1 (stereo not drawn)	0.1	33.4	7.2	85.8*	0.6	0.7
COc1cc(C)ccc1OCCCON1C(=O)CCC1=O	0.8	40.7	nt	16.1	2.8	0.6
O=C(Nc1ccccc1C(F)(F)F)N1CCCC(O)C1 (stereo not drawn)	0.9	-12.7	-1.0	14.9	53.6	1.1
SMILES	CYP2C9 activ	CYP2C19 inhib	E-sel TNF inh	CYP2C9 inh	F-actin modifier	CYP2C19 activ
CNc1nc(C)cc(C)c1S(=O)(=O)c1ccc(C)cc1	3.6*	82.1*	-7.8	-260.6	24.1	0.2
O=C(CN1C(=O)c2ccccc2C1=O)Nc1nc(-c2cccc([N+](=O)[O-])c2)cs1	1.2	-13.9	-4.4	-16.8	2.6	1.1
c1cc2c(cc1-n1cnnn1)OCO2	nt	nt	22.7	nt	nt	nt
CC(C)(C)OC(=O)CN1C(=O)C(Sc2n[nH]c(-c3ccccc3)n2)CCc2ccccc21 (stereo not drawn)	0.4	69.2*	-5.0	55.4*	40.6	0.3
O=S(=O)(Nc1ccc(Oc2ncccn2)c(Cl)c1)c1ccc(Cl)cc1	0	99.1*	2.1	98.9*	7.2	0
CC(C)N(C(=O)CSc1nc2ccccc2n1Cc1ccccc1F)C(C)C	nt	nt	-23.2	nt	-1.4	nt
CSCCC(C(=O)O)N1C(=O)c2ccc(C(=O)O)cc2C1=O (stereo not drawn)	1.1	87.1*	-23.4	-6.2	-16.1	0.1
CC(C)OC(=O)CN1C(=O)C(C)(C)Oc2ccc(C(=O)NC(C)(C)C)cc21	0.3	36.3	3.3	73.4*	-3.3	0.6
Oc1c(N=Nc2ccccn2)ccc2ccccc12	0.6	31.1	2.2	43.4	-22.7	0.7
O=C(NCc1ccco1)C1CN(S(=O)(=O)c2ccccc2)CCN1S(=O)(=O)c1ccccc1 (stereo not drawn)	0.5	56.3*	-10.7	50.5*	8.0	0.4
Cc1ccc(NC(=O)COC(=O)/C=C/c2cccs2)c(C)c1	nt	nt	-43.7	nt	nt	nt
Cc1ccc(-n2c(SCC(=O)OC(C)C)nnc2-c2ccccn2)cc1	1	50.6*	29.4	-2.2	-24.8	0.5
c1cncc(-c2nc3ccccn3c2Nc2ccc3c(c2)OCCO3)c1	0.6	42.2	7.2	42.1	2.4	0.6
NC(=O)c1nn(-c2ccccc2)c(=O)cc1O	1.1	-7.6	-21.1	-6.5	-0.5	1.1
CN(C)S(=O)(=O)NCc1ccc2c(c1)OCO2	0.7	69.3*	-5.2	29.9	10.4	0.3
O=S(=O)(NCc1ccccc1)c1cccc(S(=O)(=O)N2CCOCC2)c1	0.6	63.7*	1.4	41.6	nt	0.4
CC(NC(=O)CCOc1ccccc1)c1ccccc1 (stereo not drawn)	0.7	94.9*	nt	27.5	-13.2	0.1
CSc1nsc(N/N=C/c2ccccc2)c1C#N	nt	nt	4.4	nt	nt	nt
CC(C)Oc1ccccc1C1CC(=O)Nc2cc3c(cc21)OCO3 (stereo not drawn)	0.2	99.0*	nt	75.6*	-30.6	0
CCOc1cc(/C=N/n2cnnc2)cc(Br)c1O	0.9	-0.3	-7.1	14.7	11.2	1
CCN1C(=O)/C(=C/c2ccc(C)s2)NC1=S	0.4	38.5	6.9	58.7*	-11.1	0.6
COc1ccc2c(c1)nc1n2CN(CC2CCCO2)CN1Cc1ccccc1 (stereo not drawn)	1	23.6	nt	-1.1	nt	0.8
O=c1c2ccccc2nc2n1CCCCN2	0.8	11.0	21.1	15.5	-7.2	0.9
CCOCC(=O)N1CCN(c2ccc(F)cc2)CC1	1	18.6	5.2	3.4	-29.7	0.8
COC(=O)C1=C(C)C(c2ccc(OC)cc2)NC(=O)N1 (stereo not drawn)	nt	nt	20.9	nt	nt	nt
CCc1ccccc1NC(=O)CSc1nc2ccccc2n1CC(=O)N(C)C	0.4	79.1*	12.9	56.1*	nt	0.2
Cc1ccc(S(=O)(=O)NC(=O)Nc2cc(C)ccc2F)cc1	0.9	5.6	nt	10.0	-19.5	0.9
CC1=CC(C)(C)N(C(=O)CSc2nnc(N)s2)c2cc(C)c(C)cc21	0.3	76.7*	13.5	69.9*	3.3	0.2

Assay outcomes deposited in PubChem by several laboratories.
